Assay results: PubChem BioAssay AID1159580 (chemical genetic matrix, 2015)
“And” between values parts separate entries of the source, which are not always exact repeats. Identical values can stand only once. About 2,000 (36%) of roughly 5,500 compounds were called active. Inconclusive results (about 18%) are left out. Rule as the data show it: active = normalized growth mostly below about 0.91 (no sharp cut-off); inconclusive = no clear call, values can overlap the other calls; inactive = mostly above about 0.92. This is one part of the list.

Experiment: chemical genetic growth profiling, strain panel (AID 1159580);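 also: tested at 20 µM; growth read once vehicle control cultures reached saturation at 30 °C; 1 = growth at the plate median or of vehicle wells; lower values mean less growth of the strain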
Settings: S. cerevisiae deletion strains, growth OD

Measured: normalized growth

NC(Cc1ccc(F)cc1)C(=O)O (configuration not stated)
inactive: locus YAL013W, strain DEP1, hits give low values 1.01 | locus YAL021C, strain ccr4, hits give low values 0.987 | locus YAL026C, strain drs2, hits give low values 1.03 | locus YAL030W, strain snc1, hits give low values 1.01 | locus YBL061C, strain skt5, hits give low values 1.03 | locus YBR009C, strain hhf1, hits give low values 1.03 | locus YBR021W, strain FUR4, hits give low values 0.99 | locus YBR023C, strain chs3, hits give low values 1.01 | locus YBR171W, strain sec66, hits give low values 1.03 | locus YBR229C, strain ROT2, hits give low values 1.01 | locus YBR231C, strain swc5, hits give low values 1.02 | locus YCL011C, strain gbp2, hits give low values 1.02 | locus YCL016C, strain dcc1, hits give low values 1.01 | locus YCL029C, strain bik1, hits give low values 1.03 | locus YCL061C, strain MRC1, hits give low values 1.01 | locus YCL069W, strain vba3, hits give low values 1.01 | locus YCR088W, strain abp1, hits give low values 1.02 | locus YDL005C, strain med2, hits give low values 1.01 | locus YDL035C, strain GPR1, hits give low values 1.01 | locus YDL040C, strain nat1, hits give low values 1 | locus YDL074C, strain BRE1, hits give low values 1.01 | locus YDL101C, strain DUN1, hits give low values 1.01 | locus YDL134C, strain PPH21, hits give low values 1.01 | locus YDL185W, strain tfp1, hits give low values 1.03 | locus YDL192W, strain arf1, hits give low values 1.02 | locus YDR001C, strain nth1, hits give low values 1.01 | locus YDR069C, strain doa4, hits give low values 1.02 | locus YDR101C, strain arx1, hits give low values 1.04 | locus YDR137W, strain rgp1, hits give low values 0.994 | locus YDR150W, strain NUM1, hits give low values 0.997 | locus YDR159W, strain sac3, hits give low values 1.02 | locus YDR162C, strain NBP2, hits give low values 1.02 | locus YDR195W, strain ref2 1.04 | locus YDR297W, strain sur2, hits give low values 1.02 | locus YDR318W, strain mcm21, hits give low values 1.02 | locus YDR334W, strain swr1, hits give low values 1.02 | locus YDR335W, strain msn5, hits give low values 1.02 | locus YDR388W, hits give low values 1.03 | locus YDR392W, strain spt3, hits give low values 0.923 | locus YDR502C, strain sam2, hits give low values 1.02 | locus YEL003W, strain gim4, hits give low values 1.02 | locus YEL037C, strain rad23, hits give low values 1.01 | locus YEL061C, strain CIN8 (second series), hits give low values 1.02 | locus YEL061C, strain CIN8, hits give low values 1 | locus YER015W, strain faa2, hits give low values 1.02 | locus YER016W, strain bim1, hits give low values 1.02 | locus YER110C, hits give low values 1.04 | locus YER111C, strain swi4, hits give low values 1.03 | locus YER155C, strain BEM2 (second series), hits give low values 1.04 | locus YER155C, strain BEM2, hits give low values 1 | locus YER167W, strain BCK2, hits give low values 1 | locus YFR010W, strain ubp6, hits give low values 1.01 | locus YGL078C, strain dbp3, hits give low values 1.02 | locus YGL086W, strain mad1, hits give low values 1 | locus YGL167C, strain pmr1, hits give low values 1.02 | locus YGL173C, strain kem1, hits give low values 1.02 | locus YGL227W, strain vid30, hits give low values 1.02 | locus YGL240W, strain doc1, hits give low values 1.03 | locus YGL248W, strain PDE1, hits give low values 1.02 | locus YGL253W, strain hxk2, hits give low values 1.04 | locus YGR135W, strain pre9, hits give low values 1.02 | locus YGR229C, strain SMI1, hits give low values 0.992 | locus YGR252W, strain gcn5, hits give low values 1.06 | locus YHR013C, strain ard1, hits give low values 1.01 | locus YHR027C, strain rpn1, hits give low values 1.01 | locus YHR030C, strain SLT2, hits give low values 1.01 and 1.02 | locus YHR079C, strain IRE1 (second series), hits give low values 1.03 | locus YHR079C, strain IRE1, hits give low values 1.02 | locus YHR094C, strain hxt1, hits give low values 1.02 | locus YHR129C, strain ARP1, hits give low values 1.01 | locus YHR142W, strain chs7, hits give low values 0.996 | locus YHR200W, strain rpn10, hits give low values 1.02 | locus YIL066C, strain RNR3, hits give low values 1.01 | locus YIL073C, strain SPO22, hits give low values 1.09 | locus YIL125W, strain kgd1, hits give low values 1.02 | locus YIR030C, strain dcg1, hits give low values 1.02 | locus YJL092W, strain hpr5, hits give low values 1.02 | locus YJL095W, strain BCK1 (second series), hits give low values 1.01 | locus YJL095W, strain BCK1, hits give low values 1.02 and 1.03 | locus YJL115W, strain asf1, hits give low values 1.01 | locus YJL129C, strain trk1, hits give low values 1.01 | locus YJL134W, strain LCB3, hits give low values 1 | locus YJL154C, strain vps35, hits give low values 1.01 | locus YJL164C, strain tpk1, hits give low values 0.966 | locus YJL166W, strain qcr8, hits give low values 1 | locus YJL168C, strain set2, hits give low values 1.01 | locus YJL187C, strain SWE1 (second series), hits give low values 1.03 | locus YJL187C, strain SWE1, hits give low values 1.02 | locus YJR043C, strain POL32, hits give low values 1 | locus YJR066W, strain TOR1, hits give low values 1 | locus YJR075W, strain HOC1, hits give low values 1.01 | locus YKL009W, strain mrt4, hits give low values 1 | locus YKL068W, hits give low values 1.01 | locus YKL085W, strain MDH1 (second series), hits give low values 1.02 | locus YKL085W, strain MDH1, hits give low values 1.02 | locus YKL160W, strain elf1, hits give low values 0.99 | locus YKR001C, strain vps1, hits give low values 1.01 | locus YKR026C, strain gcn3, hits give low values 1.03 | locus YKR091W, strain srl3, hits give low values 1.02 | locus YLL001W, strain dnm1, hits give low values 1 | locus YLL026W, hits give low values 1.01 | locus YLL041C, strain sdh2, hits give low values 1.01 | locus YLR027C, strain aat2, hits give low values 1.01 | locus YLR039C, strain RIC1, hits give low values 1.04 | locus YLR058C, strain SHM2, hits give low values 1.02 | locus YLR102C, strain apc9, hits give low values 1.03 | locus YLR113W, strain HOG1, hits give low values 1.03 | locus YLR221C, strain rsa3, hits give low values 0.993 | locus YLR258W, strain gsy2, hits give low values 1.02 | locus YLR262C, strain YPT6 (second series), hits give low values 0.997 | locus YLR262C, strain YPT6, hits give low values 1.06 | locus YLR268W, strain sec22, hits give low values 1.03 | locus YLR320W, strain mms22, hits give low values 1.02 | locus YLR330W, strain CHS5, hits give low values 1.01 | locus YLR342W, strain FKS1 (second series), hits give low values 0.979 | locus YLR342W, strain FKS1, hits give low values 1.02 | locus YLR357W, strain rsc2, hits give low values 1.01 | locus YLR370C, strain arc18, hits give low values 1.02 | locus YLR371W, strain rom2, hits give low values 1.02 | locus YLR384C, strain iki3, hits give low values 1.02 | locus YLR418C, strain cdc73, hits give low values 1.02 | locus YML016C, strain PPZ1, hits give low values 1 | locus YML032C, strain rad52, hits give low values 1.03 | locus YML120C, strain ndi1, hits give low values 1.01 | locus YML124C, strain tub3, hits give low values 1.02 | locus YMR058W, strain fet3, hits give low values 1.02 | locus YMR078C, strain ctf18, hits give low values 1.04 | locus YMR125W, strain sto1, hits give low values 1.04 | locus YMR129W, hits give low values 1.01 | locus YMR205C, strain PFK2, hits give low values 1.02 | locus YMR223W, strain ubp8, hits give low values 1.02 | locus YMR231W, strain pep5, hits give low values 1.02 | locus YMR263W, strain SAP30, hits give low values 1.01 | locus YMR307W, strain GAS1, hits give low values 1.05 | locus YNL067W, strain RPL9B, hits give low values 1.03 | locus YNL071W, strain lat1, hits give low values 1 | locus YNL128W, strain TEP1, hits give low values 1.04 | locus YNL183C, strain NPR1, hits give low values 0.969 | locus YNL209W, strain ssb2, hits give low values 1.02 | locus YNL233W, strain BNI4, hits give low values 1.02 | locus YNL248C, strain rpa49, hits give low values 0.982 | locus YNL250W, strain rad50, hits give low values 1.02 | locus YNL271C, strain bni1, hits give low values 1.04 | locus YNL298W, strain CLA4, hits give low values 1.02 | locus YNL307C, strain MCK1, hits give low values 1.03 | locus YNL322C, strain KRE1 (second series), hits give low values 1.01 | locus YNR049C, strain mso1, hits give low values 1.04 | locus YNR052C, strain pop2, hits give low values 1.02 | locus YOL012C, strain htz1 1.76 | locus YOL147C, strain pex11, hits give low values 1.03 | locus YOR001W, strain rrp6, hits give low values 1.01 | locus YOR061W, strain CKA2, hits give low values 1.02 | locus YOR069W, strain VPS5, hits give low values 1 | locus YOR070C, strain gyp1, hits give low values 1.01 | locus YOR080W, strain dia2, hits give low values 1.02 | locus YOR083W, strain WHI5, hits give low values 0.985 | locus YOR106W, strain vam3, hits give low values 0.992 | locus YOR136W, strain idh2, hits give low values 1.05 | locus YOR144C, strain elg1, hits give low values 1.02 | locus YOR184W, strain ser1, hits give low values 1.04 | locus YOR231W, strain MKK1, hits give low values 1.05 | locus YOR265W, strain rbl2, hits give low values 1.01 | locus YOR270C, strain vph1, hits give low values 1.02 | locus YOR290C, strain snf2, hits give low values 0.998 | locus YOR316C, strain cot1, hits give low values 1.02 | locus YPL051W, strain arl3, hits give low values 0.998 | locus YPL055C, strain LGE1, hits give low values 1.02 | locus YPL078C, strain atp4, hits give low values 0.988 | locus YPL106C, strain sse1, hits give low values 1.02 | locus YPL240C, strain hsp82, hits give low values 1.03 | locus YPL241C, strain CIN2, hits give low values 1 | locus YPL256C, strain CLN2, hits give low values 1.02 | locus YPR119W, strain clb2, hits give low values 1.02 | locus YPR141C, strain kar3, hits give low values 1.03 | locus YPR163C, strain tif3, hits give low values 1.04 | locus YPR167C, strain met16, hits give low values 1.03 | strain wtn01, hits give low values 1.03
